# POLI inh – inhibitors of human DNA polymerase iota; AID 588590; Pol iota fluorescent replication assay, 10 min; Potency, µM (doses to about 115 µM), for the others: at the top dose activity, negative = inhibition, usual class: inhibitors; Q9UNA4; 1% of 390,000 active
#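 Fluorescent replication assay read twice, at 0 min and 10 min after adding 50 nM (final) substrate. Enzyme (10 nM) and compounds were first incubated 15 min at room temperature; enzyme-free buffer wells were negative controls.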
# FEN1 inh – inhibitors of human flap endonuclease 1; P39748; Recombinant FEN1 flap cleavage, fluorescence, 15 min; AID 588795; Potency, µM (titrated, usually from 114 µM), inactives show top-dose activity change, negative = inhibition, most hits filed as inhibitors; 0.35% of 390,000 active; also: % is scaled to controls: 0 for no effect and ±100 for the full control effect; nearly all actives have a fitted effect of over 65% in size
#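 Enzyme 10 nM, 15 min RT preincubation with compound; start with substrate 50 nM final; reads at 0 and 15 min; qHTS titration, four-parameter Hill fit.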
# WRN inhibitor – WRN helicase (human) inhibition. Potency, µM (highest dose often 114 µM), for inactives: at the top dose activity change, negative = inhibition, usual class: inhibitors. 0.46% of 360,000 active. WRN helicase unwinding, fluorescent forked duplex, kinetic. Q14191; also: % is scaled to controls: 0 for no effect and ±100 for the full control effect; nearly all actives have a fitted effect of over 55% in size
#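 Screening of the MLSMR collection measured strand separation of a quenched forked DNA duplex (100 nM) by 20 nM WRN with 2 mM ATP, all final. Compounds were preincubated with enzyme 15 min at room temperature.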
# Pol eta inh – DNA polymerase eta (human) inhibition; recombinant Pol eta, fluorescent DNA replication assay; AID 588591; 1.2% of 390,000 active; Potency, µM (series often up to 114 µM), for the others: at the highest dose activity change, negative = inhibition, most hits filed as inhibitors; Q9Y253; also: % is scaled to controls: 0 for no effect and ±100 for the full control effect
# Target sequence (Q9Y253 whole entry, looked up): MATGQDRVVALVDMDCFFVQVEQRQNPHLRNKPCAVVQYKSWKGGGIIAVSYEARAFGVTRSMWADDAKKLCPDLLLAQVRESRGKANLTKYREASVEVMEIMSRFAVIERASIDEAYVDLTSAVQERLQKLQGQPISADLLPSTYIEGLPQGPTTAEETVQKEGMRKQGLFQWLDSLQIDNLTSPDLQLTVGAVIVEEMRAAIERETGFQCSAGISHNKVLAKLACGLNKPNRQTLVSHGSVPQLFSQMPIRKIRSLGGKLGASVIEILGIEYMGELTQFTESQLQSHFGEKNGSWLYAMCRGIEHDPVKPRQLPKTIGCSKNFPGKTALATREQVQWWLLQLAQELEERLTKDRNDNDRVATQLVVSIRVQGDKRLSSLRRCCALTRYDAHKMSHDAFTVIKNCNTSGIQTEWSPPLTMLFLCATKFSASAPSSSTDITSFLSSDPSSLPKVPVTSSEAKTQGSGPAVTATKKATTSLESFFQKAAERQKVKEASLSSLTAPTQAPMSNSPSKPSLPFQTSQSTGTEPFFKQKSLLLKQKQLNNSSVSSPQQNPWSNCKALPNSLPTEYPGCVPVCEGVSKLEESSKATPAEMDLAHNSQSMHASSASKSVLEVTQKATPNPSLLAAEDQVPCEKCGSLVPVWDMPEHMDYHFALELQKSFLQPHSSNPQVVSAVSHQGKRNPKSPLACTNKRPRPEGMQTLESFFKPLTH
#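 Pol eta (10 nM) was preincubated with compounds for 15 min at room temperature, after which fluorescent replication substrate (50 nM final) was added to start the reaction. Fluorescence was read kinetically at 0 and 10 min.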
# Pol beta inh – inhibitors of human DNA polymerase beta; Potency, µM (series often up to 114 µM), without a hit: top-dose activity change, negative = inhibition, actives largely listed as inhibitors; Pol beta primer extension/strand displacement, fluorescence kinetic; AID 485314; 1.3% of 340,000 active; P06746; also: % is scaled to controls: 0 for no effect and ±100 for the full control effect
#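 Reaction started by 50 nM substrate onto compound-treated Pol beta (10 nM, 15 min preincubation, room temperature); plates read at 0 min and 10 min. Normalized concentration-effect data fitted by four-parameter Hill equation.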
# POLK inh – DNA polymerase kappa (human) inhibition | Potency, µM (titrated, usually from 107 µM), inactives show at the top dose activity, negative = inhibition, actives largely listed as inhibitors | purified Pol kappa, fluorescent DNA synthesis assay, 10 min | AID 588579 | 0.53% of 400,000 active | Q9UBT6; also: % is scaled to controls: 0 for no effect and ±100 for the full control effect
#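 10 nM Pol kappa was preincubated with compounds for 15 min at room temperature. Reaction started with 50 nM (final) substrate. Fluorescence read kinetically at 0 and 10 min.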
# Numbers without * were called inactive; ? = inconclusive; / = no result shown; ! = not confirmed by another sample; [ ] = dose if it differs, or a comment. Only some compounds are listed: those with a hit (about 2.4% of all), similar ones and a draw of the others. Calls follow the shape of the dose curve; as a rule, active = well fitted curve in the direction sought with a large enough effect; inconclusive = small, poorly fitted or top-dose-only effect, or another doubt; inactive = no such curve, though single readings can be large; an effect the other way counts as inactive or inconclusive. Potency is read from the fitted curve at half-maximal effect.
SMILES,POLI inh,FEN1 inh,WRN inhibitor,Pol eta inh,Pol beta inh,POLK inh
Fc1ccccc1-c1ccc(-c2nc3ccc(Cl)cn3c2Nc2ccc(Cl)cc2)o1,29%,1%,/,/,/,?
COc1ccc(Cl)cc1NC(=O)CN(c1cc(C)cc(C)c1)S(=O)(=O)c1c(C)n[nH]c1C,79µM*,?,/,?,-9%,?
CCCOc1ccc(C(=O)N(Cc2ccco2)Cc2ccco2)cc1,-1%,-2%,/,?,9%,-6%
C=CCn1c(SCC(=O)NCCCC)nc2scc(-c3ccco3)c2c1=O,20µM*,-12%,?,10µM*,22µM*,40µM*
Cc1ccc(C(=O)N2CCN(c3ccc([N+](=O)[O-])cc3)CC2)o1,6%,10%,5%,-20%,89µM*,-4%
CCOc1ccc(NS(=O)(=O)c2ccc3[nH]cc(C(=O)NCc4ccccc4)c(=O)c3c2)cc1,89µM*,-5%,/,?,11µM*,-34%
C[n+]1c(/C=C/c2ccnc3ccccc23)cc(/C=C/c2ccnc3ccccc23)c2ccccc21,?,10µM*,/,/,/,-31%
O=C(CSc1ncnc2ccccc12)NCc1ccco1,?,3%,-28%,?,25µM*,-7%
C=CCN1C=C2C(=O)C(C)(OC(=O)C3CCCC3)C(=O)C=C2C=C1c1ccsc1 (configuration not stated),?,-2%,-4%,4%,0%,-22%
O=C(Nc1ccc(Br)cc1Cl)c1cnn2c1NC(=C1CC1)C=C2C(F)F,1%,0%,/,/,/,9%
COc1cccc(/C=C/c2[nH]c(=O)[nH]c(=O)c2[N+](=O)[O-])c1O,11µM*,-3%,-10%[11.6 µM],50µM*,32%,-17%
O=C(O)C1Sc2[nH]c(=O)sc2C2c3ccc(O)cc3OC(=O)C12 (configuration not stated),?,?,25µM*,-58%,27%,?
NC(=S)c1ccc[n+]([C@@H]2O[C@@H](COP(=O)([O-])OP(=O)(O)OC[C@H]3O[C@@H](n4cnc5c(N)ncnc54)[C@H](OP(=O)(O)O)[C@H]3O)C(O)C2O)c1 (some centres not stated),4%[58.9 µM],/,/,-6%[57.1 µM],9%[57.1 µM],/
S=C(NCCCc1cnc[nH]1)NCCCN(CCc1ccc(Cl)cc1)c1ccc(Br)cn1,-4%,-2%,/,/,/,-6%
O=C(N/N=C/c1ccco1)c1cccc(S(=O)(=O)Nc2ccccc2Cl)c1,45µM*,5%,?,20µM*,22µM*,?
Cn1c(SCc2ccccc2)nccc1=O,52%,4%,3%,-21%,/,-1%
CNC(=O)C1(C(F)(F)F)C/C(=C\Cc2ccccc2)CCCO1 (configuration not stated),?,-1%,/,/,/,-6%
Cc1ccc(C(C[N+](=O)[O-])c2c(C)[nH]n(-c3ccccc3)c2=O)cc1 (configuration not stated),1.1µM*,-5%,?,-9%,28%,2%
COc1cccc(CNC(=O)CN2C(=O)N(c3cc(C)ccc3C)S(=O)(=O)c3ccccc32)c1OC,14%,16%,/,-21%,-11%,-5%[60.1 µM]
C/C(=C1/C=Nc2ccccc21)c1ccc(N(C)C)cc1,3%,?,/,/,/,-8%
Cc1cc(N)cc(C)c1-c1c(Br)cc(N)cc1Br,14%,-14%,-3%,-25%,/,-8%
COc1ccc(Nc2nc(N3CCCCC3)c3ccccc3n2)cc1,11%,-10%,-4%[57.1 µM],-13%,12%,-17%
O=C(Cn1cc(C(=O)c2ccco2)c2ccccc21)Nc1ccccc1,6%,4%,3%,-19%,?,3%
c1ccc(C(OC2CCCN(CCc3ccc4c(c3)OCO4)C2)c2ccccc2)cc1 (configuration not stated),/,/,/,/,/,4%[60.1 µM]
O=c1nc(/C=C/c2cc([N+](=O)[O-])ccc2Cl)cc(C(F)(F)F)[nH]1,?,4%,-26%[57.1 µM],22µM*,6%,12%
SMILES,POLI inh,FEN1 inh,WRN inhibitor,Pol eta inh,Pol beta inh,POLK inh
CC1Cc2ccccc2N1C(=O)COC(=O)c1ccc(O)cc1 (configuration not stated),11%,-5%,7%,-8%,5%,15%
Cn1c(SCc2ccc(Cl)cc2)nnc1-c1ccc(NC(=O)CCc2ccccc2)cc1,19%,0%,/,/,/,-6%
O=C(OCc1nc2ccsc2c(=O)[nH]1)c1ccco1,47%,2%,-27%,5%,/,-13%
N#C/C(=C\c1ccc(O)c(O)c1)C(=O)NCCCc1ccccc1,?,0%,?,16µM*!,?,?
CCCCNC(=O)C1CCC(Cn2c(=O)c3sccc3n(CC(=O)Nc3ccccc3)c2=O)CC1 (configuration not stated),7%,19%,/,-6%,9%,-4%
Cc1sc2nc(SCC(=O)NCc3ccco3)n(C)c(=O)c2c1C,?,-10%,-8%[57.1 µM],?,27%,-5%
COc1ccc2c3c(cccc13)N(C)N=C2C,3.2µM*,-11%,?,?,1%,-27%
O=C(O)c1cc(N(Cc2ccccc2O)Cc2cc(O)ccc2O)ccc1O,/,/,/,/,/,11µM*
CN(CC(=O)NCCC1=CCCCC1)S(=O)(=O)c1ccc2c(c1)c(=O)n(C)c(=O)n2C,79µM*,-2%,-9%,-5%,5%,-19%
Cc1cccc(CCNC(=O)c2ccc(CSCc3cccc(Cl)c3)o2)c1,-7%,-17%,/,-9%,-4%,-17%[60.1 µM]
C[n+]1cccc2ccc3c(c21)OC(N)=C(C#N)C3c1ccccc1 (configuration not stated),18µM*,-10%,-5%,-3%,3%,-16%
COc1cc(/C=C2\C(=N)N3N=C(S(C)(=O)=O)SC3=NC2=O)ccc1OC(=O)c1ccco1,20µM*,?,-20%,22µM*,-13%,-41%
O=C1CC(c2ccc(Cl)cc2)c2c(O)cc(O)cc2O1 (configuration not stated),64%,-7%,-2%,-18%,18%,-23%
C#CCOCCOCCOCCNc1nc(N2CCN(C(=O)Cn3cc(CCCCN)nn3)CC2)nc(N2CCN(C(=O)Cn3cc(CCCCN)nn3)CC2)n1,?,-8%,-6%[57.1 µM],2%,40µM*,?
CCCCN1C(=O)/C(=C/C=C2\Oc3ccccc3N2CC)SC1=S,?,?,50µM*,?,-5%,5%
CC1=C(c2ccc(NN=C(C#N)C#N)cc2)NNC(=O)C1,/,/,/,/,/,5%[19.4 µM]
COc1ccc(-c2nc3ccccc3s2)cc1NC(=O)c1cccc(F)c1,?,?,/,-29%,13µM*,-4%[60.1 µM]
O=C(C[N+]1(CCc2ccccc2)CCOCC1)c1ccccc1,12%,2%,/,/,/,7%
O=C1OC(c2ccc(O)cc2)(c2ccc(O)cc2)c2ccccc21,15%,-4%,-13%,-17%,9%,6%
Cc1ccc(C)c(NC(=O)c2nc(S(=O)(=O)Cc3ccc(F)cc3)ncc2Cl)c1,?,-7%,/,89µM*,32µM*,-6%
Cc1cc(-c2ccccc2)nc(Nc2nc3c(C)cccc3c(=O)[nH]2)n1,17%,17%,-4%,45µM*,/,-3%
Cc1ccc(/C=N/Nc2cccc(C(=O)O)c2)s1,-21%,8%,?,?,?,-13%
COc1cc(/C=C/C(=O)OCC(=O)Nc2ccc(Cl)cn2)ccc1O,35µM*,11%,4%[11.6 µM],56µM*,/,?
Cc1cc(=O)oc2cc(NC(=O)C(CCCCN)NC(=O)C(CC3CCCCC3)NC(=O)OCC3c4ccccc4-c4ccccc43)ccc12 (configuration not stated),/,/,/,/,/,9%[60.1 µM]
COc1cccc(NS(=O)(=O)c2ccc3[nH]cc(C(=O)N4CCCC4)c(=O)c3c2)c1,-5%,5%,/,-1%,?,-16%
COc1cccc(NC(=O)c2cc(-c3ccco3)nc3ccccc23)c1,?,14%,-5%[11.6 µM],?,/,?
